Measured values taken from PubChem BioAssay (NCATS).
Where “and” joins values, the source holds several entries; their conditions need not be identical. Equal values may be shown once. Inconclusive results are not listed. The source holds several records for some structures; these can differ, active in one and inactive in another. Calls of active or inactive are those of the source. Calls come from the whole dose curve; as a rule, active = well fitted curve in the direction sought with a large enough effect; inconclusive = small, poorly fitted or top-dose-only effect, or another doubt; inactive = no such curve, though single readings can be large; an effect the other way counts as inactive or inconclusive.

Key:
[1] = system: TAB109; assay: qHTS profiling for inhibitors of Plasmodium falciparum proliferation (AID 504749); note: nearly all actives have a fitted effect of over 60% in size; conditions: P. falciparum in erythrocytes, SYBR Green DNA, 72 h; series mostly up to 28.7 µM
Procedure, shortened: (§1)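 Each compound contacts P. falciparum-infected red blood cells for 72 h at 37 C; lysis buffer (Tris, EDTA, saponin, Triton X, SYBR Green I) is added and fluorescence measured next morning; values normalized to controls.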

[2] = system: TAB113; assay: as above; conditions: P. falciparum in erythrocytes, SYBR Green DNA, 72 h; series mostly up to 28.7 µM
Procedure, shortened: as §1

[3] = system: TAB165; assay: as above; conditions: P. falciparum in erythrocytes, SYBR Green DNA, 72 h; series mostly up to 28.7 µM
Procedure, shortened: as §1

[4] = system: CRL-7250; assay: Cytotoxic Profiling of Annotated Libraries Using Quantitative High-Throughput Screening (AID 1296008); conditions: Five cell lines viability, CellTiter-Glo ATP luminescence, 48-72 h; max response: stronger effect = lower value; note: nearly all actives have a fitted effect of over 60% in size; for max response: % is set by controls: 0 for no effect and ±100 for the full control effect
Procedure, shortened: (§2)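 Cells exposed to compounds for 48 or 72 hr at 37 degrees Celsius. Viability read as ATP-coupled luminescence with CellTiter-Glo after 10 min at room temperature.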

[5] = system: HEK293; assay: as above; conditions: Five cell lines viability, CellTiter-Glo ATP luminescence, 48-72 h; max response: stronger effect = lower value
Procedure, shortened: as §2

[6] = system: HaCat; assay: as above; conditions: Five cell lines viability, CellTiter-Glo ATP luminescence, 48-72 h; max response: stronger effect = lower value
Procedure, shortened: as §2

[7] = system: NIH3T3; assay: as above; conditions: Five cell lines viability, CellTiter-Glo ATP luminescence, 48-72 h; max response: stronger effect = lower value
Procedure, shortened: as §2

[8] = system: HACAT; assay: qHTS assay to identify novel small-molecules to repurpose for Merkel cell carcinoma treatment (AID 1296009); conditions: MCC and control cell lines, CellTiter-Glo viability, 72 h; at 44.8 µM (top of the series) unless noted; note: nearly all actives have a fitted effect of over 60% in size
Procedure, shortened: (§3)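 Dose-response viability screen; 72 hr exposure at 37 degree celsius; CellTiter-Glo added, 10 min room temperature, luminescence read; RLUs scaled between no-cell and DMSO wells.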

[9] = system: MCC-13; assay: as above; conditions: MCC and control cell lines, CellTiter-Glo viability, 72 h; series mostly up to 46 µM
Procedure, shortened: as §3

[10] = system: MCC-26; assay: as above; conditions: MCC and control cell lines, CellTiter-Glo viability, 72 h; series mostly up to 46 µM
Procedure, shortened: as §3

[11] = system: MKL-1; assay: as above; conditions: MCC and control cell lines, CellTiter-Glo viability, 72 h; series mostly up to 46 µM
Procedure, shortened: as §3

[12] = system: MKL-2; assay: as above; conditions: MCC and control cell lines, CellTiter-Glo viability, 72 h; series mostly up to 46 µM
Procedure, shortened: as §3

[13] = system: UISO; assay: as above; conditions: MCC and control cell lines, CellTiter-Glo viability, 72 h; series mostly up to 46 µM
Procedure, shortened: as §3

[14] = system: WaGa; assay: as above; conditions: MCC and control cell lines, CellTiter-Glo viability, 72 h; series mostly up to 46 µM
Procedure, shortened: as §3

[15] = system: C33A; assay: Primary qHTS to identify gynecologic anti-cancer compounds using libraries of approved drugs and bioactive compounds (AID 1345084); conditions: Gynecologic cancer cell panel viability, ATPlite luminescence, 48 h; series mostly up to 57.5 µM; note: nearly all actives have a fitted effect of over 55% in size
Procedure, shortened: (§4)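 Measured: luminescence after ATPlite addition (15 min, RT). Exposure: 48 h, 37 C, 5% CO2.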

[16] = system: CAOV3; assay: as above; conditions: Gynecologic cancer cell panel viability, ATPlite luminescence, 48 h; series mostly up to 57.5 µM
Procedure, shortened: as §4

[17] = system: W2; assay: qHTS profiling for inhibitors of Plasmodium falciparum proliferation (AID 504749); note: nearly all actives have a fitted effect of over 60% in size; conditions: P. falciparum in erythrocytes, SYBR Green DNA, 72 h; series mostly up to 28.7 µM
Procedure, shortened: as §1

[18] = system: KB-3-1; assay: Cytotoxic Profiling of Annotated Libraries Using Quantitative High-Throughput Screening (AID 1296008); conditions: Five cell lines viability, CellTiter-Glo ATP luminescence, 48-72 h; max response: stronger effect = lower value; note: nearly all actives have a fitted effect of over 60% in size; for max response: % is set by controls: 0 for no effect and ±100 for the full control effect
Procedure, shortened: as §2

[19] = system: HEK293T; assay: qHTS assay to identify novel small-molecules to repurpose for Merkel cell carcinoma treatment (AID 1296009); conditions: MCC and control cell lines, CellTiter-Glo viability, 72 h; at 44.8 µM (top of the series) unless noted; note: nearly all actives have a fitted effect of over 60% in size
Procedure, shortened: as §3

[20] = system: NIH3T3; assay: as above; conditions: MCC and control cell lines, CellTiter-Glo viability, 72 h; at 44.8 µM (top of the series) unless noted
Procedure, shortened: as §3
Potency is the fitted concentration of half-maximal effect.

Cc1c(OCC(F)(F)F)ccnc1CS(=O)c1nc2ccccc2[nH]1 (centres undefined)
inactive: Potency [1] | Potency [2] | Potency [3] | max response [4] -8.7% and 2.17% | max response [5] 3.36% | outcome [6] | max response [7] 1.81% and 4.74% | outcome [8] | Potency [9] | Potency [10] | Potency [11] | Potency [12] | Potency [13] | Potency [14] | Potency [15] | Potency [16]

N=C(N=C(N)N)N1CCOCC1
inactive: Potency [1] | Potency [2] | Potency [17] | max response [4] -16.7% and 0.819% | max response [5] -13.7% and 0.579% | outcome [6] | max response [18] -9.57% and 4.72% | max response [7] -0.0574% and 2.52% | outcome [8] | Potency [9] | Potency [10] | Potency [11] | Potency [12] | Potency [13] | Potency [14] | Potency [15] | Potency [16]

O=C(O)c1cn(-c2ccc(F)cc2)c2cc(N3CCNCC3)c(F)cc2c1=O
active: Potency [17] 10.7 µM
inactive: Potency [2] | max response [4] 3.53% and 1.39% | max response [5] -4.73% | max response [6] -14.9% | max response [18] 14.5% and 6.97% | max response [7] -0.0226% and -6.36% | Potency [9] | Potency [10] | Potency [11] | Potency [12] | Potency [13] | Potency [14] | Potency [15] | Potency [16]

C[C@@H](c1ncncc1F)[C@](O)(Cn1cncn1)c1ccc(F)cc1F
inactive: max response [4] -18.6% | max response [5] -20.1% | outcome [6] | max response [7] -4.26% | outcome [8] | Potency [9] | Potency [10] | Potency [11] | Potency [12] | Potency [13] | Potency [14]

CC(C)C[C@H](NC(=O)[C@H](Cc1ccccc1)NC(=O)c1cnccn1)B(O)O
active: Potency [4] 59.6 nM and 51.7 nM | Potency [5] 47.3 nM and 41.1 nM | Potency [6] 188 nM | Potency [18] 58 nM and 105 nM | Potency [7] 53.1 nM and 11.6 nM | Potency [10] 0.0376 µM | Potency [11] 26.6 nM | Potency [12] 6 nM | Potency [13] 0.0266 µM | Potency [14] 16.8 nM | Potency [15] 0.1 µM

Nc1cc(C(Cl)=C(Cl)Cl)c(S(N)(=O)=O)cc1S(N)(=O)=O
inactive: Potency [1] | Potency [2] | Potency [3] | Potency [17] | max response [4] -8.91% | outcome [5] | max response [6] 2.98% and -14% | max response [7] 4.72% and -5.94% | outcome [19] | Potency [9] | Potency [10] | Potency [11] | Potency [12] | Potency [13] | Potency [14] | Potency [15] | Potency [16]

CN(C)c1ccc2nc3ccc(=[N+](C)C)cc-3sc2c1
active: Potency [1] 0.0501 µM | Potency [2] 0.0501 µM | Potency [3] 0.0708 µM | Potency [17] 0.0478 µM | Potency [4] 11.8 µM and 23.7 µM | Potency [5] 1.66 µM and 1.33 µM | Potency [6] 3.72 µM and 10.6 µM | Potency [18] 2.09 µM and 6.51 µM | Potency [7] 5.26 µM and 3.35 µM | Potency [9] 7.43 µM and 2.66 µM | Potency [10] 21.1 µM | Potency [11] 2.35 µM and 841 nM | Potency [12] 4.69 µM and 2.66 µM | Potency [13] 3.32 µM and 2.37 µM | Potency [14] 1.87 µM and 1.19 µM | Potency [15] 1.12 µM | Potency [16] 3.98 µM

CCOC(=O)C(C)Oc1cccc2c(=O)n(CC(=O)Nc3ccc4c(c3)OCCO4)ccc12 (centres undefined)
inactive: max response [4] 3.46% | max response [5] -23.2% | outcome [6] | outcome [18] | max response [7] 0.733% | outcome [8] | Potency [9] | Potency [10] | Potency [11] | Potency [13] | Potency [14]

O=C1NC(=O)C(c2ccccc2[N+](=O)[O-])=C1Nc1ccc(O)c(Cl)c1
inactive: max response [4] -2.05% | outcome [5] | max response [6] -25.3% | outcome [18] | outcome [7] | outcome [19] | Potency [9] | Potency [10] | Potency [11] | Potency [12] | outcome [20] | Potency [13] | Potency [14]

COc1ccccc1N1CCN(CCN(C(=O)C2CCCCC2)c2ccccn2)CC1
inactive: outcome [4] | max response [5] 3.7% | max response [6] 1.26% and -29.9% | max response [7] -13.5% | outcome [7] | Potency [9] | Potency [10] | Potency [11] | Potency [12] | outcome [20] | Potency [13] | Potency [14] | Potency [15]

N=C(N)c1ccc2cc(OC(=O)c3ccc(N=C(N)N)cc3)ccc2c1
active: Potency [17] 6.75 µM
inactive: max response [4] -0.158% and -1.28% | max response [5] -23.8% and 0.182% | max response [6] -5.52% and -24.6% | max response [18] 12.9% | max response [7] -7.31% and -12.8% | Potency [9] | Potency [10] | Potency [11] | Potency [13] | Potency [15]
inactive and 26.6 µM (active): Potency [14]

O=C(OC1C[C@H]2CC[C@@H](C1)[N+]21CCCC1)C(O)(c1ccccc1)c1ccccc1 (some centres undefined)
inactive: max response [4] 4.02% | max response [5] 3.35% | max response [6] 1.67% | max response [18] 8.48% and 5.72% | max response [7] -8.22% | Potency [9] | Potency [10] | Potency [11] | Potency [12] | Potency [13] | Potency [14] | Potency [15]
active: Potency [1] 3.55 µM | Potency [3] 3.98 µM | Potency [17] 1.69 µM

S=c1nc[nH]c2nc[nH]c12
active: Potency [5] 6.68 µM and 13.2 µM | Potency [6] 14800 nM | Potency [18] 7.43 µM | Potency [7] 1.88 µM and 4.69 µM | Potency [9] 2.99 µM and 11.8 µM | Potency [13] 4.18 µM | Potency [14] 1.19 µM and 2.96 µM | Potency [15] 10 µM
inactive: max response [4] -19.8% | Potency [10] | Potency [11] | Potency [12] | Potency [16]

CN(C)C(=O)[C@H](O)[C@H](Cc1ccccc1)NC(=O)c1cc2cc(Cl)ccc2[nH]1
inactive: outcome [4] | max response [6] -6.71% | outcome [6] | max response [18] -0.73% | outcome [18] | max response [7] -4.58% | outcome [7] | outcome [8] | Potency [9] | Potency [12] | outcome [20] | Potency [14] | Potency [15]
active: Potency [13] 4.18 µM

Cc1cc(C2CCCCC2)n(O)c(=O)c1
active: Potency [3] 3.16 µM | Potency [17] 3.61 µM | Potency [4] 3.35 µM and 2.96 µM | Potency [5] 5.9 µM | Potency [6] 23.7 µM and 20.9 µM | Potency [7] 3.76 µM and 14.8 µM | Potency [9] 10.6 µM | Potency [10] 15 µM | Potency [11] 2.11 µM and 10.5 µM | Potency [12] 1.88 µM and 11.8 µM | Potency [13] 2.66 µM and 13.2 µM | Potency [14] 1.88 µM and 11.8 µM | Potency [15] 15.8 µM | Potency [16] 15.8 µM

COc1cc(Nc2c(C#N)cnc3cc(OCCCN4CCN(C)CC4)c(OC)cc23)c(Cl)cc1Cl
inactive: Potency [12]
8.41 µM (active) and inactive: Potency [11]
29.9 µM (active) and inactive: Potency [14]
active: Potency [4] 3.72 µM and 6.51 µM | Potency [5] 2.37 µM and 4.18 µM and 11.6 µM | Potency [6] 841 nM and 1.66 µM and 2.31 µM | Potency [7] 9.44 µM and 1.18 µM and 8.2 µM | Potency [15] 14.1 µM | Potency [16] 6.31 µM

Cc1cccc(C)c1OCC(=O)N[C@@H](Cc1ccccc1)[C@@H](O)C[C@H](Cc1ccccc1)NC(=O)[C@H](C(C)C)N1CCCNC1=O
inactive: Potency [15] | Potency [16]
active: Potency [1] 2.82 µM | Potency [2] 1.78 µM | Potency [3] 1 µM | Potency [17] 1.69 µM
